Tests used:
Experiment in all cases: DAPPL (digital affinity profiling via proximity ligation, sequencing); 10 mM Tris-HCl pH 7.5, 50 mM NaCl, 1 mM DTT, 4% glycerol, room temperature, 30 min; GST-TFs on glutathione beads, 16-mer random dsDNA library, 0.1% formaldehyde crosslink after washing; high values mean tight binding
FEV = target: T1, FEV (Homo sapiens, UniProt Q99581 1-238); conditions: protein: recombinant; tags: N-terminal GST; dsDNA, one strand shown
T1 sequence: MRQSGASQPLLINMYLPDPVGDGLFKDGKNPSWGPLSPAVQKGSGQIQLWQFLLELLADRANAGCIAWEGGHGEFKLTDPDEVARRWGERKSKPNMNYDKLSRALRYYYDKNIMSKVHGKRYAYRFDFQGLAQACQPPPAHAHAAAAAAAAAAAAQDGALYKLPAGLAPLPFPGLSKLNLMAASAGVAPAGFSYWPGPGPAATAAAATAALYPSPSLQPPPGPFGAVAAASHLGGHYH
Method in brief: (§1)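 Yeast served to express human transcription factors as GST fusions, which were then captured on glutathione beads and labelled with DNA barcodes. Pooled with a tag-only sample, they were incubated with 200 nmole of a 16-mer random double-stranded DNA library for 30 min at room temperature in Tris/NaCl/DTT/glycerol buffer, washed, crosslinked with 0.1% formaldehyde, ligated by proximity, amplified by PCR and sequenced. Dividing each hexamer's read frequency for a factor by its frequency for the tag-only sample gives the binding signal.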

ETV5 = ETV5 (Homo sapiens, UniProt P41161 1-510); conditions: protein: recombinant; tags: N-terminal GST; dsDNA, one strand shown
Sequence of ETV5 (P41161 whole entry): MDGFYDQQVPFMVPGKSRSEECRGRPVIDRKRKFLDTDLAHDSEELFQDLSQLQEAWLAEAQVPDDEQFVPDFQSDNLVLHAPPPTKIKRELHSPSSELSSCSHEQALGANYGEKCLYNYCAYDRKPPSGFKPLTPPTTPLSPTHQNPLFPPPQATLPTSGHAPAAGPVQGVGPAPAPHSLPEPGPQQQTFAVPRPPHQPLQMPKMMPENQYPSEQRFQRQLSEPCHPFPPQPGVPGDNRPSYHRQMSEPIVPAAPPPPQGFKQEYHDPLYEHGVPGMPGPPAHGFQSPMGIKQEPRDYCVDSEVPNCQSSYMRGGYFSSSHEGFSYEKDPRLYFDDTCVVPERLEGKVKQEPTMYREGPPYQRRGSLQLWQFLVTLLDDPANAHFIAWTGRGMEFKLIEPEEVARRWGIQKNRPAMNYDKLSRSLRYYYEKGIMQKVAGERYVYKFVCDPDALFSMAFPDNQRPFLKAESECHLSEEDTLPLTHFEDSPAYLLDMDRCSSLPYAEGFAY
Method in brief: as §1

HSF1 = HSF1 (Homo sapiens, UniProt Q00613 1-529); conditions: protein: recombinant; tags: N-terminal GST; chain copies: 3; dsDNA, one strand shown
Sequence of HSF1 (Q00613 whole entry): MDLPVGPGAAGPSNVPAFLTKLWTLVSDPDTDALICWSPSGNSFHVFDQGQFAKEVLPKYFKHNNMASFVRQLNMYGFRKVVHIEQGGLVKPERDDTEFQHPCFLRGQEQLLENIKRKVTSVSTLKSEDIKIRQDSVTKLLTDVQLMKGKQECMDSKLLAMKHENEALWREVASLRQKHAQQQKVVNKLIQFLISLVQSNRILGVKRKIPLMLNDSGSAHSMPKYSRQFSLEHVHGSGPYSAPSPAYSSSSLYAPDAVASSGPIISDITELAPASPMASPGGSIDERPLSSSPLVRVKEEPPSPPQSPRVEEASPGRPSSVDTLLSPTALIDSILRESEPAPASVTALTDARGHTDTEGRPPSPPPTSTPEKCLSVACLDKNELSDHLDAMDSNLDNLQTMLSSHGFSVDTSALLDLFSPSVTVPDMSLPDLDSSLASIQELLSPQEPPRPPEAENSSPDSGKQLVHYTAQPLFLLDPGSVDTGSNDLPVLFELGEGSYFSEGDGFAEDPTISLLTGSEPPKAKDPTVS
Method in brief: as §1

SPIC = target: T2, SPIC (Homo sapiens, UniProt Q8N5J4 1-248); conditions: protein: recombinant; tags: N-terminal GST; dsDNA, one strand shown
T2 sequence: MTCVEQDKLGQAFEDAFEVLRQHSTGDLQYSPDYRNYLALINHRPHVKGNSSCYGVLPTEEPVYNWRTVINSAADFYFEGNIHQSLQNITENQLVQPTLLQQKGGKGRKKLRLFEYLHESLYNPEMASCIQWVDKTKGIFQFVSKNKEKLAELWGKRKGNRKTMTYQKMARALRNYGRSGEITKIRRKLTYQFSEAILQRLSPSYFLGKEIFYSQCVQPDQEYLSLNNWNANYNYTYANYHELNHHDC
Method in brief: as §1

ELF4 = ELF4 (Homo sapiens, UniProt Q99607 1-663); conditions: protein: recombinant; tags: N-terminal GST; dsDNA, one strand shown
Sequence of ELF4 (Q99607 whole entry): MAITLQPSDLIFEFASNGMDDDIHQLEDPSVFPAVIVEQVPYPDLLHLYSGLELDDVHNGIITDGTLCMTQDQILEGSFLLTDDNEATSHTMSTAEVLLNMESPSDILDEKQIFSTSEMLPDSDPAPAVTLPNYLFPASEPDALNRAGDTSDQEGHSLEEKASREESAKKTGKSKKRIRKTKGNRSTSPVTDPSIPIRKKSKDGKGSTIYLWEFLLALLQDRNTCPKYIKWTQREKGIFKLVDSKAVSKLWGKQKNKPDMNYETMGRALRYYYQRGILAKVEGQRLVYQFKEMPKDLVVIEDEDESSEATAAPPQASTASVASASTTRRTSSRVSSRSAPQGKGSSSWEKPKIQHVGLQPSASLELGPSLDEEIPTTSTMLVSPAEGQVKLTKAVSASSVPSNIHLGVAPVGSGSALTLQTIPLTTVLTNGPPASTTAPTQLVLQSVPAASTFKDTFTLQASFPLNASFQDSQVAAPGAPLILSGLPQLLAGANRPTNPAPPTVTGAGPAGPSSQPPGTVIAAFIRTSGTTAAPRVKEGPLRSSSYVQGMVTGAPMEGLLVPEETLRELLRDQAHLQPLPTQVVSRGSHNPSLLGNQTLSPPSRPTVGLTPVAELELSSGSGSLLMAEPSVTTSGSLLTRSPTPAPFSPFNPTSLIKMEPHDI
Method in brief: as §1

ELK4 = target: T3, ELK4 (Homo sapiens, UniProt P28324-2 1-405); conditions: protein: recombinant; tags: N-terminal GST; dsDNA, one strand shown
T3 sequence: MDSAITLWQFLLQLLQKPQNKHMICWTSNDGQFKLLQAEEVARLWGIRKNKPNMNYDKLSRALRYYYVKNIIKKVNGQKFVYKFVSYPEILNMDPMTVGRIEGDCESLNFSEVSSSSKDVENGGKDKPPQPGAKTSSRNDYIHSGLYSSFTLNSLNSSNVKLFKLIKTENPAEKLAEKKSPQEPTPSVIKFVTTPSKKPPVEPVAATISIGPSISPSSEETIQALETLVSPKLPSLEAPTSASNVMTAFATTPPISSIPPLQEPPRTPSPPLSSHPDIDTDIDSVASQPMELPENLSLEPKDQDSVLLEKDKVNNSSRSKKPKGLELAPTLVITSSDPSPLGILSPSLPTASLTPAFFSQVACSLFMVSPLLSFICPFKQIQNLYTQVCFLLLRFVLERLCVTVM
Method in brief: as §1

ETV2 = target: T4, ETV2 (Homo sapiens, UniProt O00321 1-342); conditions: protein: recombinant; tags: N-terminal GST; dsDNA, one strand shown
T4 sequence: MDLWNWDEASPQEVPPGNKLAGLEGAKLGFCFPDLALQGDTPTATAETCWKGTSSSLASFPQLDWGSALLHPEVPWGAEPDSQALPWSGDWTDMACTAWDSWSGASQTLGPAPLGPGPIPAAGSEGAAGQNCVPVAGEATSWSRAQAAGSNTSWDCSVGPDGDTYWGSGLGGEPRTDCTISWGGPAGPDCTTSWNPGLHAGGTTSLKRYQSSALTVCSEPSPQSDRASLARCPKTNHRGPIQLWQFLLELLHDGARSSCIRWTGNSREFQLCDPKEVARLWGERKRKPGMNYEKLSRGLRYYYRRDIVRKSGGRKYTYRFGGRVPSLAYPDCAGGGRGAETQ
Method in brief: as §1

ELF3 = target: T5, ELF3 (Homo sapiens, UniProt P78545 1-371); conditions: protein: recombinant; tags: N-terminal GST; dsDNA, one strand shown
T5 sequence: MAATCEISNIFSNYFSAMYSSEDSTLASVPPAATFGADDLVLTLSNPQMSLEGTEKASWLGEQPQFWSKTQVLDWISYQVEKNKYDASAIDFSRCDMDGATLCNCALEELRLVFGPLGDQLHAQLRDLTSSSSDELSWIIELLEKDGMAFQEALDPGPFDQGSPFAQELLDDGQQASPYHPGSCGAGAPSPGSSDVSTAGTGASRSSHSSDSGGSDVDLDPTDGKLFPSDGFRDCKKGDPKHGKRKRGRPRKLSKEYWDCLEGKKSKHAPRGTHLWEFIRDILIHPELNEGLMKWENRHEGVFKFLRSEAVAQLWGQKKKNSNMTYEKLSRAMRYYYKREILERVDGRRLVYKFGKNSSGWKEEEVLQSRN
Method in brief: as §1

CRX = CRX (Homo sapiens, UniProt O43186 1-299); conditions: protein: recombinant; tags: N-terminal GST; dsDNA, one strand shown
Sequence of CRX (O43186 whole entry): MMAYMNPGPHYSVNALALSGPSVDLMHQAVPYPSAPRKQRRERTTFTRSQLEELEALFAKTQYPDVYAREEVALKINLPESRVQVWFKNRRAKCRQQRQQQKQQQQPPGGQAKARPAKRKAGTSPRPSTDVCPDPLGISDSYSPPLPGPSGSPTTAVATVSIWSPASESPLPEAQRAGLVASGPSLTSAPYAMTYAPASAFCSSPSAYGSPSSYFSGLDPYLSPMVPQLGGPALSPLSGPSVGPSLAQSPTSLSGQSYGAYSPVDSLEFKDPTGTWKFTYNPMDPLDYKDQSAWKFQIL
Method in brief: as §1

ETV1 = ETV1 (Homo sapiens, UniProt P50549 1-477); conditions: protein: recombinant; tags: N-terminal GST; dsDNA, one strand shown
Sequence of ETV1 (P50549 whole entry): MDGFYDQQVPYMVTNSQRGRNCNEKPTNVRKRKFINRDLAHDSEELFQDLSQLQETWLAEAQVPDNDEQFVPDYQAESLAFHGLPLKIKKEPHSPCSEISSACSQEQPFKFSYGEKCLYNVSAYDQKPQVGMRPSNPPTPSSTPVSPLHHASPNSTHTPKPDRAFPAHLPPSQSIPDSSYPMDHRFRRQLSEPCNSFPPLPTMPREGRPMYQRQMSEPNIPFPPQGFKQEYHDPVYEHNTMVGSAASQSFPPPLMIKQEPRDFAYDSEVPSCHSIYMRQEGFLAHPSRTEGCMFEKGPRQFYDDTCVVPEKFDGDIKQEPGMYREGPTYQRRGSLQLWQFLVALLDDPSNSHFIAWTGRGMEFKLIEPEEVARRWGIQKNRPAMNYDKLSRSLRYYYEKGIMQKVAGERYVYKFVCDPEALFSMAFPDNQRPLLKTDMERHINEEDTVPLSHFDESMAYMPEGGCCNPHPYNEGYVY
Method in brief: as §1

ERF = target: T6, ERF (Homo sapiens, UniProt P50548 1-548); conditions: protein: recombinant; tags: N-terminal GST; dsDNA, one strand shown
T6 sequence: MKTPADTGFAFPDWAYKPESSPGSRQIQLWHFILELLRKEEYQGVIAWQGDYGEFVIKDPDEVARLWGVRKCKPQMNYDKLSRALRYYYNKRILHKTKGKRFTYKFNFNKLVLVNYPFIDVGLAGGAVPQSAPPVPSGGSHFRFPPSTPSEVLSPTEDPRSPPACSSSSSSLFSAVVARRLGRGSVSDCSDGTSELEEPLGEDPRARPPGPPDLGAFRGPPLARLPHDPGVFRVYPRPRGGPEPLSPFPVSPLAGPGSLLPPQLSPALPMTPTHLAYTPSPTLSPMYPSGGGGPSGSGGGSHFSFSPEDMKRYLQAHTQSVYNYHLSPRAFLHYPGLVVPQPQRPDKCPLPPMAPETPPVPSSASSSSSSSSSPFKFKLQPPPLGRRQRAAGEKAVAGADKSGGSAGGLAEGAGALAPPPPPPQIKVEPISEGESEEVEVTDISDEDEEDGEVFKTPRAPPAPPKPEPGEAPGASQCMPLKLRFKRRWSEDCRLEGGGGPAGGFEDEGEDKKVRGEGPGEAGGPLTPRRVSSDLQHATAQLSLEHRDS
Method in brief: as §1

ETV3L = target: T7, ETV3L (Homo sapiens, UniProt Q6ZN32 1-361); conditions: protein: recombinant; tags: N-terminal GST; dsDNA, one strand shown
T7 sequence: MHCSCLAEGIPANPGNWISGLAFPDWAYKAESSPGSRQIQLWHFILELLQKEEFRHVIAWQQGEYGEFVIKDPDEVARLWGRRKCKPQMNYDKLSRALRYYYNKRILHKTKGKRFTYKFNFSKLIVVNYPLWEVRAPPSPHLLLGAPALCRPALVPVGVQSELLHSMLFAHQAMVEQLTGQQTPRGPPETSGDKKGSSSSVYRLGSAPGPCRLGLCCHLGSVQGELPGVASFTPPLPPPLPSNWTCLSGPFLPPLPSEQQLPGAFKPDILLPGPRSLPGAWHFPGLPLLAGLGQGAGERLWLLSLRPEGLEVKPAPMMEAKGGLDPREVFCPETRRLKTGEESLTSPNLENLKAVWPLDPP
Method in brief: as §1

ETS2 = target: T8, ETS2 (Homo sapiens, UniProt P15036 1-469); conditions: protein: recombinant; tags: N-terminal GST; dsDNA, one strand shown
T8 sequence: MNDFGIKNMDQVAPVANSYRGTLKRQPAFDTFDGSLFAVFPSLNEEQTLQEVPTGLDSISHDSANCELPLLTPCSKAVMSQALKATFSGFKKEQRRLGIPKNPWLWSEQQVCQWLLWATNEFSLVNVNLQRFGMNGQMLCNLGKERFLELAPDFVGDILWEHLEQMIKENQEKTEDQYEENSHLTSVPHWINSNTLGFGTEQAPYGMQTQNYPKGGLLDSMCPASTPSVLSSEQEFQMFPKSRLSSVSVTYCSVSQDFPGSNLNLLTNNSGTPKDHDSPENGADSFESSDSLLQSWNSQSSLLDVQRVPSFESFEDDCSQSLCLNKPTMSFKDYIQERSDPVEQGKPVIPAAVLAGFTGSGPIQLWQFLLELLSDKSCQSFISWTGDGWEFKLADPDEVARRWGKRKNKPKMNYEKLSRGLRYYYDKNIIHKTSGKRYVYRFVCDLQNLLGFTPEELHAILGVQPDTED
Method in brief: as §1

SPDEF = target: T9, SPDEF (Homo sapiens, UniProt O95238 1-335); conditions: protein: recombinant; tags: N-terminal GST; dsDNA, one strand shown
T9 sequence: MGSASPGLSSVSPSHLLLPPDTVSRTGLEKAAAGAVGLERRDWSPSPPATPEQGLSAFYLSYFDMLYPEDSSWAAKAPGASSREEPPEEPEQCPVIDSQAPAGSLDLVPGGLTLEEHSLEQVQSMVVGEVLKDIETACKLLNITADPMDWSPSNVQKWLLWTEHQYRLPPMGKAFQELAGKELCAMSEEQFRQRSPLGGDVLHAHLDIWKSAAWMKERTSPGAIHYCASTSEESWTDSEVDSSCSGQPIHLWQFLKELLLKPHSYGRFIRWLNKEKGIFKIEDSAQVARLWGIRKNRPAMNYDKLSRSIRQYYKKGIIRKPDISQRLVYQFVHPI
Method in brief: as §1

ETV7 = target: T10, ETV7 (Homo sapiens, UniProt Q9Y603 1-341); conditions: protein: recombinant; tags: N-terminal GST; dsDNA, one strand shown
T10 sequence: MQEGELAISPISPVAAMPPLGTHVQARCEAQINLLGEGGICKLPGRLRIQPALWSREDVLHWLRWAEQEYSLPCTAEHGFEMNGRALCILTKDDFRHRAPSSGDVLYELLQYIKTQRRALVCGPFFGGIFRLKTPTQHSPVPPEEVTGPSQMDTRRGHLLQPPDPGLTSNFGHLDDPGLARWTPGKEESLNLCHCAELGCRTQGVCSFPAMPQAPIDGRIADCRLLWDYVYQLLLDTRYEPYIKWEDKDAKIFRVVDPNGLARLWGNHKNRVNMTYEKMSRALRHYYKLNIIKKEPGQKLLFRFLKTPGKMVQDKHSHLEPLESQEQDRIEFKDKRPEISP
Method in brief: as §1

ELF5 = target: T11, ELF5 (Homo sapiens, UniProt Q9UKW6-2 1-255); conditions: protein: recombinant; tags: N-terminal GST; dsDNA, one strand shown
T11 sequence: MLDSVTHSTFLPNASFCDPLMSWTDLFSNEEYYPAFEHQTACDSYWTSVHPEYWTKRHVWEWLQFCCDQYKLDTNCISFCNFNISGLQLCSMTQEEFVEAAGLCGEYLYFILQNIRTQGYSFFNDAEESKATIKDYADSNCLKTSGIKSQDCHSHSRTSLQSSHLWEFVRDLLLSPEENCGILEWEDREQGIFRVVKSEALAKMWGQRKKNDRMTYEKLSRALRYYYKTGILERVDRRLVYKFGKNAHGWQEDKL
Method in brief: as §1

ETV3 = target: T12, ETV3 (Homo sapiens, UniProt P41162-2 1-143); conditions: protein: recombinant; tags: N-terminal GST; dsDNA, one strand shown
T12 sequence: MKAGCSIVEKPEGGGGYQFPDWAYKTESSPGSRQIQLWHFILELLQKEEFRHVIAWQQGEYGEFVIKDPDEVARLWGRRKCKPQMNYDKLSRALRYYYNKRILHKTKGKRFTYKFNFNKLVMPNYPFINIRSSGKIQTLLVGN
Method in brief: as §1

ETV6 = ETV6 (Homo sapiens, UniProt P41212 1-452); conditions: protein: recombinant; tags: N-terminal GST; dsDNA, one strand shown
Sequence of ETV6 (P41212 whole entry): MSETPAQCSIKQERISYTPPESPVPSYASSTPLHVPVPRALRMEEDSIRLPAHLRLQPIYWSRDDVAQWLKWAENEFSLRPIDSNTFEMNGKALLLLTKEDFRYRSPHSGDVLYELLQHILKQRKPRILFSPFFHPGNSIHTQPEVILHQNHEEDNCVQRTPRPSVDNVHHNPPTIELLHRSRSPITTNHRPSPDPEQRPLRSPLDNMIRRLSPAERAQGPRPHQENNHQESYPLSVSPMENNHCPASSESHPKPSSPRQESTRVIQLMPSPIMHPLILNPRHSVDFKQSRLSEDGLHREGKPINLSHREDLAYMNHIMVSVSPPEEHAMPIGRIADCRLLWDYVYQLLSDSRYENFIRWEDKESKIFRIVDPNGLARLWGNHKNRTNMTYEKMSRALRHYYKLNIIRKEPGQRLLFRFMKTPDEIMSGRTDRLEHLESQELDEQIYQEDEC
Method in brief: as §1

## TGCTAG
FEV
  binding signal: 1.15 fold enrichment (6-mer frequency, TF over GST control)
ETV5
  binding signal: 1.3 fold enrichment (6-mer frequency, TF over GST control)
HSF1
  binding signal: 1.94 fold enrichment (6-mer frequency, TF over GST control)
SPIC
  binding signal: 1.17 fold enrichment (6-mer frequency, TF over GST control)
ELF4
  binding signal: 1.19 fold enrichment (6-mer frequency, TF over GST control)
ELK4
  binding signal: 1.26 fold enrichment (6-mer frequency, TF over GST control)
ETV2
  binding signal: 1.01 fold enrichment (6-mer frequency, TF over GST control)
ELF3
  binding signal: 1.34 fold enrichment (6-mer frequency, TF over GST control)
CRX
  binding signal: 1.21 fold enrichment (6-mer frequency, TF over GST control)
ETV1
  binding signal: 1.17 fold enrichment (6-mer frequency, TF over GST control)
ERF
  binding signal: 1.21 fold enrichment (6-mer frequency, TF over GST control)
ETV3L
  binding signal: 1.29 fold enrichment (6-mer frequency, TF over GST control)
ETS2
  binding signal: 1.04 fold enrichment (6-mer frequency, TF over GST control)
SPDEF
  binding signal: 1.09 fold enrichment (6-mer frequency, TF over GST control)
ETV7
  binding signal: 1.16 fold enrichment (6-mer frequency, TF over GST control)
ELF5
  binding signal: 1.09 fold enrichment (6-mer frequency, TF over GST control)
ETV3
  binding signal: 1.13 fold enrichment (6-mer frequency, TF over GST control)
ETV6
  binding signal: 1.05 fold enrichment (6-mer frequency, TF over GST control)
